In all, about 16,000 compounds went through this assay and about 5,100 (32%) were called active. Roughly 25% stayed inconclusive and do not appear here. The call rests on the fitted dose curve; in most records, active means well fitted curve in the direction sought with a large enough effect; inconclusive means small, poorly fitted or top-dose-only effect, or effect the other way; inactive means no such curve, though single readings can be large or run the other way. This is one part of the list.
Biological target: Cytochrome P450 3A4 (Homo sapiens) (UniProt P08684)
Test: Cytochrome panel assay with activity outcomes
Settings: recombinant CYP, pro-luciferin dealkylation, luminescence, p450-cyp3a4; series mostly up to 57.1 µM
On the % scale 0 is the no-effect control and ±100 the full control effect.

Sequence of Cytochrome P450 3A4 (Homo sapiens) (P08684 whole entry, looked up): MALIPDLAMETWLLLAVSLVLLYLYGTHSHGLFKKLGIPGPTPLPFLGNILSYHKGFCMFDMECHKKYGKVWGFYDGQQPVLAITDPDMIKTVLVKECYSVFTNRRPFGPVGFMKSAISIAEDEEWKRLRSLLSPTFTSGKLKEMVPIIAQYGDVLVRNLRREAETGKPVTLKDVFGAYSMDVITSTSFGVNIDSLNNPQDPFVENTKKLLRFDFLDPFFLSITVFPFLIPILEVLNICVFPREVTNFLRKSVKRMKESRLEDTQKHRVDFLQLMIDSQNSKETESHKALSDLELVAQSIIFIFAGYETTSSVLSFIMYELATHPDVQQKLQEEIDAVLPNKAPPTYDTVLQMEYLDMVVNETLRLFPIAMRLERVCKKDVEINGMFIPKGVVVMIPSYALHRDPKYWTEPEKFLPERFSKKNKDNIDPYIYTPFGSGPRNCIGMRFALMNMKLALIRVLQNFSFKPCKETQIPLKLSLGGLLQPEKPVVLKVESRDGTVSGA

Structure (SMILES) | AC50 | activity, negative = inhibition
CC(Sc1nc(-c2ccccc2)cc(C(F)(F)F)n1)C(=O)N1CCCCC1 (centres undefined) | 7.08 µM (active) | –
COC(=O)c1ccccc1N/C=C1\CCc2c(c(C)nn2-c2ccccn2)C1=O | 14.1 µM (active) | –
Cc1ccc(C(=O)NC(=S)Nc2ccc3c(c2)OCCO3)c(C)c1 | 28.2 µM (active) | –
Cc1cc(N)ccc1NC(=O)c1ccccc1 | inactive | –
CC1(C)CC2(CC(c3cccs3)c3cc(Cl)c(O)cc3O2)NC(=S)N1 (centres undefined) | – | -22.1% [at 2.29 µM] (inactive)
Clc1ccc(Cc2nc(-c3cccnc3)no2)cc1 | 2.51 µM (active) | –
CC(C)[C@](N)(C(=O)O)c1ccccc1 | – | -13.2% [at 11.4 µM] (inactive)
COc1ccc(Oc2ncc3nc(-c4cccs4)c(=O)n(Cc4cccc(OC)c4)c3n2)cc1 | 3.98 µM (active) | –
Nc1nc(SCc2ccccc2Cl)cc(C(=O)O)n1 | – | -1.56% [at 11.4 µM] (inactive)
O=C1C2Sc3[nH]c(=O)sc3C(c3ccccc3)C2C(=O)N1c1ccccc1 (centres undefined) | 7.94 µM (active) | –
Cc1ccnc(NS(=O)(=O)c2ccc(NC(=O)C3CCCNC3=O)cc2)n1 (centres undefined) | inactive | –
COc1ccc(O[C@H]2C=C[C@@H](c3ccccc3)O[C@H]2COC(=O)CC/C(C)=N/O[C@@H]2O[C@H](COC(C)=O)[C@H](OC(C)=O)[C@H](OC(C)=O)[C@H]2OC(C)=O)cc1 | 5.01 µM (active) | –
COc1ccc(CNc2ncncc2-c2ccc(C(=O)N(C)C)cc2)c(OC)c1 | 0.501 µM (active) | –
Cc1cccc2c1OCC/C2=N\NC(=O)COc1ccccc1 | 15.8 µM (active) | –
Cc1ccc(C2NC(c3ccc(C)cc3)C(C)C(=NO)C2C)cc1 (centres undefined) | 14.1 µM (active) | –
C/C(=N/O)c1ccc2cc(Br)c3ccccc3c2c1 | – | -23.8% [at 11.4 µM] (inactive)
COc1ccc(CNc2ncnc3ccc(-c4cccc(C#N)c4)cc23)c(OC)c1 | 1.58 µM (active) | –
CC(=O)NCCNc1nc(-c2c(C)noc2C)nc2ccccc12 | 15.8 µM (active) | –
Nc1cc(=O)nc(SCC(=O)Nc2cccc3ccccc23)n1CCc1ccccc1 | 0.126 µM (active) | –
Cc1ccc(S(=O)(=O)N2CCN(Cc3ccccc3C(F)(F)F)CC2)cc1 | 8.91 µM (active) | –
C#CCSc1nncn1C(=O)/C=C/c1ccccc1 | – | -0.406% [at 2.29 µM] (inactive)
O=c1c(Oc2ccccc2Br)c(C(F)(F)F)oc2c(CN3CCCC3)c(O)ccc12 | inactive | –
Cc1cccc(NC(=O)CCCN2C(=O)c3cccc4cccc(c34)C2=O)c1 | 2.24 µM (active) | –
C=CCNC(=S)N/N=C/c1ccc(OCc2ccccc2)cc1 | inactive | –
COc1ccc(CNc2cc(-c3ccccc3OC)ncn2)c(OC)c1 | 6.31 µM (active) | –
CCOc1cc(NC(=S)Nc2cccc(C)c2)c(OCC)cc1NC(=O)CC(C)C | 11.2 µM (active) | –
COc1cc(/C=N/NC(=O)c2cccc([N+](=O)[O-])c2)ccc1OCc1ccc(C)cc1 | 1.41 µM (active) | –

Structure (SMILES) | AC50 | activity, negative = inhibition
Cc1c(Nc2cc(N3CCCC(C)C3)c3nonc3c2[N+](=O)[O-])c(=O)n(-c2ccccc2)n1C (centres undefined) | inactive | –
COc1ccc(C2(CNC(=O)/C=C/c3ccco3)CCCC2)cc1OC | 3.55 µM (active) | –
O=C(NCC1CCCO1)/C(=C\c1ccco1)NC(=O)c1ccccc1 (centres undefined) | inactive | –
COc1ccc(-c2noc(C3CCCN(C(=O)c4ccccc4OC)C3)n2)cc1OC (centres undefined) | 5.01 µM (active) | –
O=C(Nn1cnc2ccccc2c1=O)c1ccc(F)cc1Cl | inactive | –
Cc1nc2ccccc2nc1-c1ccc(N=[N+]([O-])c2ccc(-c3nc4ccccc4nc3C)cc2)cc1 | – | 3.4% [at 11.4 µM] (inactive)
O=C(Nc1ccc(Cl)cc1)N1CCc2[nH]c3ccccc3c2C1 | 14.1 µM (active) | –
CN(C)Cc1cc(Cl)c(O)c(CN(C)C)c1 | – | -5.94% [at 11.4 µM] (inactive)
CCN(c1ccccc1)c1cc(NC)[n+](C)c(C)n1 | inactive | –
CC1=C(C(=O)NCCN2CCN(C)CC2)C2(CCC(C)CC2)OC1=O (centres undefined) | inactive | –
CN(C)C(=O)CCc1nc(-c2ccc(C(C)(C)C)cc2)no1 | inactive | –
COc1ccc(C2CC(=O)c3cnc(Nc4cc(C)cc(C)c4)nc3C2)cc1 (centres undefined) | 4.47 µM (active) | –
COc1ccc(NC(=O)N2CC3(CCN(C(=O)c4cccn4C)CC3)C2)cc1 | inactive | –
CON(c1nc(N(C)C)nc(N(C)C)n1)S(=O)(=O)c1ccccc1Cl | 12.6 µM (active) | –
CCN1CCN(C(=O)N[C@H](C(=O)N[C@@H]2C(=O)N3C(C(=O)O)=C(CSc4nnnn4C)CS[C@@H]23)c2ccc(O)cc2)C(=O)C1=O | – | -6.92% [at 25.6 µM] (inactive)
CCCOc1ccc(OCCNC2CCCC2)cc1 | – | 10% [at 2.29 µM] (inactive)
O=C(O)c1ccc(CNCc2ccccc2)cc1 | – | -2.73% [at 11.4 µM] (inactive)
C[C@@]12CC[C@@H]3c4ccc(O)cc4CC[C@H]3[C@H]1C[C@@H](O)[C@H]2O | inactive | –
OC[C@H]1O[C@H](n2cnc3c(NC4CCCC4)nc(Cl)nc32)[C@@H](O)[C@@H]1O | inactive | –
Cc1cc(C)c2c(N)c3ccccc3nc2n1 | inactive | –
COC(=O)[C@@]1(Cc2ccc(F)cc2)[C@H]2c3cc(C(=O)N(C)C)n(Cc4ccc(C)o4)c3C[C@H]2CN1C(=O)c1ccccc1 | 2.51 µM (active) | –
CCn1c(=O)[nH]c2ccccc21 | inactive | –
Cc1ccc(N=Nc2c(O)ccc3cc(S(=O)(=O)O)ccc23)cc1 | – | -19% [at 11.4 µM] (inactive)
CCCC[S@@](=N)(=O)CC[C@@H](N)C(=O)O | inactive | –
CCc1cc2c(Sc3nc4ccccc4s3)ncnc2s1 | – | 6.04% [at 2.29 µM] (inactive)
CCCc1cc2c(=O)c(-c3ccc4c(c3)OCCO4)coc2cc1OC(=O)c1ccco1 | – | 9.62% [at 2.29 µM] (inactive)
Cc1c(Cl)c(S(N)(=O)=O)cc(S(N)(=O)=O)c1NC(=O)c1ccc(Cl)cc1 | – | 3.55% [at 11.4 µM] (inactive)

From PubChem BioAssay AID1851 (National Center for Advancing Translational Sciences (NCATS), 2009)
